Inconclusive results are not listed. Active and inactive are the calls of the source. The call rests on the fitted dose curve; in most records, active means well fitted curve in the direction sought with a large enough effect; inconclusive means small, poorly fitted or top-dose-only effect, or another doubt; inactive means no such curve, though single readings can be large or run the other way. Numbered stars: 1 amine (or outer) side, 2 acyl side, 3 side chain; on linkers, the order of the positions; unused ones are H or OH. Bridge positions count the residues as written; N and C are the ends. Square brackets hold non-standard residues; d marks the D form. Peptide text beside a SMILES is read from it. I, II: the chains in the order shown. Actinocin(9to1) = Cc1c2oc3c(C)ccc(C(=O)[*:1])c3nc-2c(C(=O)[*:2])c(N)c1=O; NMeV = CN[C@H](C(=O)O)C(C)C; Sar = CNCC(=O)O
system: Zika virus NS2B-NS3 protease (linked); experiment: Optimization screen NINDS AMC qHTS for Zika virus inhibitors: Linked NS2B-NS3 protease assay; details: recombinant linked NS2B-NS3 protease, AMC fluorogenic substrate; series mostly up to 52.5 µM
Procedure, shortened: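 Compounds tested in dose response, 15 min at room temperature with 1 nM linked NS2B-NS3 protease, pH 8.0 Tris/Tween buffer. Reaction started with 10 microM AMC substrate; fluorescence (340/450 nm) gain over 15 min, normalized to controls, Hill-fitted.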

Potency, inactive:
CC[C@@H]1O[C@]2(C=C[C@@H]1C)C[C@H]1C[C@H](CC=C(C)[C@@H](O[C@@H]3C[C@H](OC)[C@H](O[C@@H]4C[C@H](OC)[C@H](O)[C@H](C)O4)[C@H](C)O3)[C@@H](C)C=CC=C3CO[C@@H]4[C@@H](O)C(C)=C[C@@H](C(=O)O1)[C@]34O)O2
CC(C)C[C@H](NC(=O)[C@H](Cc1ccccc1)NC(=O)c1cnccn1)B(O)O
CC(C)N=c1cc2n(-c3ccc(Cl)cc3)c3ccccc3nc-2cc1Nc1ccc(Cl)cc1
Cc1c2oc3c(C)ccc(C(=O)N[C@@H]4C(=O)N[C@H](C(C)C)C(=O)N5CCC[C@H]5C(=O)N(C)CC(=O)N(C)[C@@H](C(C)C)C(=O)O[C@@H]4C)c3nc-2c(C(=O)N[C@@H]2C(=O)N[C@H](C(C)C)C(=O)N3CCC[C@H]3C(=O)N(C)CC(=O)N(C)[C@@H](C(C)C)C(=O)O[C@@H]2C)c(N)c1=O (I: T[dV]P[Sar][NMeV] / II: T[dV]P[Sar][NMeV]; ester I:1-I:C, II:1-II:C; linker I:N-II:N via Actinocin(9to1))
CC[C@H](C)[C@H]1O[C@]2(CC[C@@H]1C)C[C@@H]1C[C@@H](C/C=C(\C)[C@@H](O[C@H]3C[C@H](OC)[C@@H](O[C@H]4C[C@H](OC)[C@@H](O)[C@H](C)O4)[C@H](C)O3)[C@@H](C)/C=C/C=C3\CO[C@@H]4[C@H](O)C(C)=C[C@@H](C(=O)O1)[C@]34O)O2
O=C(Nc1ccc([N+](=O)[O-])cc1Cl)c1cc(Cl)ccc1O
N[C@H](C(=O)O)c1ccc(O)cc1

From PubChem BioAssay AID1347150 (National Center for Advancing Translational Sciences (NCATS), 2019)
